Screens from PubChem BioAssay.
Sampled rows, rich in hits. Any-hit rate of the full collection: about 3.1%.
HIV Env fusion = inhibitors of HIV Env-mediated cell fusion. inhibition, % at 12.3 µM. HeLa-JRFL Env/CEM21 cell fusion, luciferase. actives 1.1% (n = 360,000);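 active means mean replicate inhibition score of at least 50 and every replicate individually at or above 50; inconclusive means only one of the two criteria met; inactive means mean below 50 and not all replicates reaching 50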;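 further: 0% = plate neutral controls and 100% = maraviroc near 300 nM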
PAX8 reporter = inhibitors of PAX8 transcriptional activity in RMG-I cells; RMG-I TPO-luciferase reporter, SteadyGlo, 24 h; inhibition, % at 12.6 µM; actives 1.2% (n = 360,000);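 active means mean replicate inhibition at least 60% with every replicate also reaching 60%; inconclusive means only one of the two criteria is met; inactive means mean below 60% and not all replicates reaching 60%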;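 further: luciferase light reporting Pax8 driven TPO promoter activity; plate controls were median of neutral control wells for no effect and mitoxantrone controls for full effect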
INS-1E GSIS act = GLuc luminescence reporter in INS-1E cells, primary screen for activators of glucose-dependent secretion of insulin; activation, % at 16.6 µM; INS-1E GLuc reporter insulin secretion, 2-3 h; actives 0.61% (n = 370,000);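 active means lowest replicate activation of at least 40%, so every replicate reaches that level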;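 further: 0% = median of neutral control wells and 100% = median of IBMX positive control wells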
Statin myotox sup = protects C2C12 myotubes from simvastatin toxicity; ATP luminescence, 48 h; scaled: DMSO 0, geranylgeraniol control 100; rescue of ATP level, % at 7.49 µM; actives 0.78% (n = 330,000); AID 602340;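 active means mean ATP rescue above about 67%, or every replicate alone reaching that limit, limit read from the data, passing the limit was not always enough; inconclusive means no clear call, values can overlap the other calls; inactive means mean under the limit and some replicate under it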;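 further: myotubes were challenged with 10 µM simvastatin during compound exposure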
miR122 inh = inhibitors of miR-122 in Huh7 cells; Huh7 miR-122 Renilla luciferase sensor, 48 h; neutral wells = 0, positive control = 100; activation (reporter increase), % at 12.5 µM; actives 0.3% (n = 340,000);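 active means mean replicate activation score at least 90 and every replicate individually at or above 90; inconclusive means only one of the two criteria met; inactive means neither criterion met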;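 further: higher luciferase means less miR-122 activity so hits act as miR-122 inhibitors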
EWS-Fli block = inhibitors of EWS/Fli oncoprotein transcriptional activity | A673 NR0B1-luciferase reporter, viability-normalised | inhibition, % at 12.6 µM | actives 0.67% (n = 350,000);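 active means mean inhibition of at least 50% after viability correction, with every replicate also passing that limit; inconclusive means mean reaches 50% but only one of two replicates passes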;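 further: firefly luciferase signal divided by Alamar Blue viability fluorescence both relative to DMSO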
The depositor's hits bear a star; u = inconclusive; x = no result given; ! = not active in a repeat; [ ] = remark or other dose.

SMILES	HIV Env fusion	PAX8 reporter	INS-1E GSIS act	Statin myotox sup	miR122 inh	EWS-Fli block
CO[C@H]1CN(C)C(=O)c2ccc(NC(=O)C3CC3)cc2OC[C@@H](C)N(C(=O)Cc2ccccn2)C[C@H]1C	x	-5	10	1	x	-1
C[C@@H]1CCCCO[C@@H](CN(C)Cc2ccc(Cl)c(Cl)c2)[C@H](C)CN([C@H](C)CO)C(=O)c2cc(NC(=O)Nc3ccc(C(F)(F)F)cc3)ccc2O1	16[16.7 µM]	91*	16	-272	3[16.7 µM]	-2
Cc1ccccc1S(=O)(=O)N1CC[C@@H]2[C@H](CO)N(C)c3ccc(C#Cc4ccc(F)cc4)cc3[C@@H]21	x	-7	1	15	2[16.7 µM]	8
CN[C@H]1CCc2cc(OC)c(OC)c(OC)c2-c2ccc(OC)c(=O)cc21	-157	90*	x	-37	17	57*
COc1cc(NC(=O)c2ccc(N)nc2)cc(C(=O)Nc2cccc(C(F)(F)F)c2)c1	x	29	-4	-16	0	-37
C[C@H](CO)N1C[C@H](C)[C@@H](CN(C)S(=O)(=O)c2ccccc2)OCCCC[C@H](C)Oc2ccc(NC(=O)Nc3ccc(C(F)(F)F)cc3)cc2C1=O	-1[16.7 µM]	70*	2	x	-1[16.7 µM]	11
COc1ccc(-c2oc(=O)c3cc(OC)c(OC)cc3c2-c2ccc3c(c2)OCO3)cc1	-3	-8	2	-5	3	-10
COc1ccc(CC(=O)NC(CC(=O)O)c2cccc([N+](=O)[O-])c2)cc1 (configuration not stated)	-23	11	-2	122*	1	4
CN1CCN(C(=O)C[C@H]2C[C@@H]3c4cc(NC(=O)NC5CCCCC5)ccc4O[C@@H]3[C@H](CO)O2)CC1	-15[16.7 µM]	-1	-11	-6	-7[16.7 µM]	-8
Cc1ccc(S(=O)(=O)Nc2ccc3c(c2)C(=O)N([C@H](C)CO)C[C@@H](C)[C@H](CN(C)C(=O)Nc2ccc(C(F)(F)F)cc2)OCCCC[C@@H](C)O3)cc1	20[16.7 µM]	69*	-6	x	-1[16.7 µM]	18
Oc1ccc(C[C@@H]2CNCCN2CCc2cc(C(F)(F)F)cc(C(F)(F)F)c2)cc1	10	11	-17	-3	x	13
COc1cccc(C#Cc2cnc3c(c2)C(=O)N([C@@H](C)CO)C[C@H](C)[C@@H](CN(C)C)O3)c1	9[16.7 µM]	-29	6	41	-3[16.7 µM]	3
O=S(=O)(c1ccccc1)N1CCCCN2[C@H](CO)[C@H](c3ccc(C#Cc4cccnc4)cc3)[C@@H]2C1	x	-6	5	-48	3[16.7 µM]	1
COc1ccc(C(=O)NN(C)c2nc(-c3ccccc3)nnc2C(F)(F)F)cc1	x	x	x	74*	21	x
COc1ccc(OCCCN(C)Cc2ccccc2)cc1	-11	-2	20	-9	2	-5
COc1ccccc1NS(=O)(=O)c1cccc(NC(=O)c2nc3nc(C)cc(C)n3n2)c1	x	x	x	126*	6	x
CN(C)CCCNC(=O)C[C@@H]1CC[C@@H]2[C@H](COc3ccc(NS(C)(=O)=O)cc3C(=O)N2C)O1	-16[16.7 µM]	-43	-2	19	-18[16.7 µM]	-17
CO[C@@H]1CN(C)C(=O)c2cc(NC(=O)Nc3cccc(Cl)c3)ccc2OC[C@H](C)N(C)C[C@H]1C	x	x	-9	-85	4[16.7 µM]	-7
Cc1ccc(CC2CC(=O)N(CCc3ccc4c(c3)OCO4)C2=O)cc1 (configuration not stated)	x	x	x	147*	-4	x
CCC[C@@H](CNC)NC[C@H](Cc1ccccc1)NCCCCc1ccccc1	-25	26	-7	-104	-17	13
COc1ccc(NC(=O)N(C)C[C@@H]2Oc3ccc(NS(=O)(=O)c4c(C)noc4C)cc3CC(=O)N([C@@H](C)CO)C[C@@H]2C)cc1	-35[16.7 µM]	x	23	-21	15[16.7 µM]	-3
N#C[C@H]1[C@@H](c2ccccc2-c2cccc(F)c2)[C@@H](CO)N1C(=O)NC1CCCC1	x	x	-13	x	x	-10
CN(C)c1ccc(NC(=O)Nc2ccc3c(c2)c(=O)n(C)n3-c2ccccc2)cc1	-24	31	22	-28	-8	4
FC(F)(F)c1ccc(CN2C[C@@H]3C(c4ccccc4)C4(c5cccnc5)CC3(C4)[C@H]2c2ccccc2)cc1 (some centres not stated)	-7	17	-9	-14	-4	18
CCOC(=O)Cc1cc(=O)n2[nH]c(-c3ccc(C)cc3)cc2n1	-28	x	65*	-18	-6	x
SMILES	HIV Env fusion	PAX8 reporter	INS-1E GSIS act	Statin myotox sup	miR122 inh	EWS-Fli block
O=C1C(Cl)=C(NC(=O)c2ccccc2)C(=O)C(Cl)=C1NC(=O)c1ccccc1	-14	80*	24	-100	x	30
C[C@@H]1CN([C@@H](C)CO)C(=O)CCCn2cc(nn2)CO[C@@H]1CN(C)S(=O)(=O)c1ccc(-c2ccccc2)cc1	x	5	-6	-13	6[16.7 µM]	12
C[C@@H]1CCCCO[C@@H](CN(C)Cc2ccc(C(=O)O)cc2)[C@H](C)CN([C@H](C)CO)C(=O)c2cc(NC(=O)Nc3ccc(C(F)(F)F)cc3)ccc2O1	2[16.7 µM]	-14	-6	x	-3[16.7 µM]	2
C[C@@H]1CC=C[C@H]2[C@H]1C(=O)N(Cc1ccccc1)[C@H]2c1ccc(F)c(-c2ccc(N(C)C)cc2)c1	22	5	21	-8	-2	15
CCCNC(=O)Cc1c(O)c2ccccc2[nH]c1=O	x	x	x	108*	-3	x
C[C@@H]1CN([C@H](C)CO)C(=O)Cc2cc(NS(=O)(=O)c3cn(C)cn3)ccc2O[C@@H]1CN(C)C(=O)Nc1ccc(C(F)(F)F)cc1	5[16.7 µM]	x	19	-1	2[16.7 µM]	-9
C[C@@H]1CN([C@H](C)CO)C(=O)c2cc(NS(=O)(=O)c3ccc(F)cc3)ccc2O[C@@H](C)CCCCO[C@@H]1CN(C)S(=O)(=O)c1ccc(F)cc1	-71[16.7 µM]	48	-10	x	6[16.7 µM]	7
C[C@@H]1CCCCO[C@@H](CN(C)C(=O)Cc2ccccc2)[C@H](C)CN([C@H](C)CO)C(=O)c2cc(NS(=O)(=O)c3ccccc3)ccc2O1	-31[16.7 µM]	-32	-38	x	2[16.7 µM]	5
